PubChem BioAssay (Tox21)
Inconclusive results are not listed. Entries that show only a call come without a potency. Active and inactive are the calls of the source. The call rests on the fitted dose curve; in most records, active means well fitted inhibition curve with a large enough effect in the signal ratio in the repeat runs (not every such curve was filed as active); inconclusive means weak or mixed curves, or effect the other way; inactive means flat fitted curve, though single readings scatter; the % refers to the signal ratio.

Assay: cAMP Responsive Elements (CRE) small molecule antagonists, cell-based qHTS assay (AID 1963591)
Settings: CRE-bla HEK293T, beta-lactamase FRET ratio; series mostly up to 92.4 µM
From the text: U.S. Tox21 Program National Center for Advancing Translational Sciences [NCATS] Division of Preclinical Innovation [DPI] U.S. Environmental Protection Agency [EPA] National Institutes of Environmental Health Sciences [NIEHS] National Toxicology Program [NTP] U.S. Food and Drug Administration [FDA] Tox21 Assay Overview: CREB (cyclic-AMP Responsive Element Binding Protein) is a cellular transcription factor. It binds to certain DNA sequences called cAMP Responsive Elements (CRE) and regulates the transcription of the genes. […] This cell line can be used to find agonists/antagonists of the cyclic AMP signaling pathway. The activation of the report gene under culture conditions can be detected by fluorescence intensity. This cell line has been used to screen the Tox21 10K compound library to […].
Tox21 Assay Protocol Summary: CRE-bla Hek 293T cells were suspended in assay medium (DMEM containing 10% dialyzed FBS, 0.1 mM NEAA, 1 mM sodium pyruvate and 25 mM HEPES) and dispensed at 2,000 cells/4 uL /well into 1536-well black wall/clear bottom plates using a Multidrop Combi (ThermoFisher Scientific, Waltham, MA) dispenser. After the assay plates were incubated at 37 C/5% CO2 for 18 hrs, 23 nL of compounds dissolved in DMSO, positive controls or DMSO only was transferred to the assay plate by a pintool workstation (Kalypsys, San Diego, CA), followed by addition of 1 […] uL of 1.25uM NKH477 (0.25 uM as final concentration) in assay medium using a Flying Reagent Dispenser (Aurora Discovery, San Diego, CA). The plates were incubated at 37 C and 5% CO2 for 3 hrs. Then 1 uL of LiveBLAzer B/G FRET substrate (Invitrogen, Carlsbad, CA) was added to each well using Bioraptr Flying Reagent Dispenser (FRD, Aurora Discovery, San Diego, CA). The plates were incubated at room temperature for 2 h.

Compound | Potency
CCc1cc(C)cc(CC)c1-c1c(OC(=O)C(C)(C)C)n2n(c1=O)CCOCC2 | inactive
O=C(O)C(Cl)Cl | inactive
CC(Cl)(Cl)C(=O)O | inactive
C#CCOC(C(=O)OCCN(C)C)(c1ccccc1)c1ccccc1 | inactive
CN(C)C(=O)Nc1cccc(C(F)(F)F)c1 | inactive
CCCCCCCCCCCCCCCCCC(=O)O | inactive
COCCC#N | inactive
COc1cccc(C=O)c1 | inactive
Cl | inactive
C=C(Cl)CCl | inactive
CCOP(=O)(OCC)OP(=O)(OCC)OCC | inactive
COC(C)(C)C | inactive
C=CCCC#N | inactive
COc1cc(OC)nc(Sc2cccc(Cl)c2C(=O)O)n1 | inactive
C#CCO | inactive
Cc1cccc(N)c1 | inactive
CCN(CC)C(=O)SCc1ccc(Cl)cc1 | inactive
NCCc1ccc(O)cc1 | inactive
O=C1CCCO1 | inactive
CCCCCc1cc(O)cc(O)c1 | inactive

Compound | Potency
CCC(=O)Nc1ccc(Cl)c(Cl)c1 | inactive
O=C/C=C/c1ccccc1 | inactive
CCOP(=S)(OCC)Oc1cnc2ccccc2n1 | inactive
CCCCNC(=O)n1c(NC(=O)OC)nc2ccccc21 | inactive
Cc1coc2c1CCC(C)C2 (stereo not given) | inactive
CCCCCCCCCCCC[N+](C)(C)CCOc1ccccc1 | inactive
CC[n+]1ccccc1 | inactive
C=CCc1cc(OC)c2c(c1)OCO2 | inactive
CS(=O)(=O)Cl | inactive
COc1ccc2c3c1O[C@H]1[C@@H](O)C=C[C@H]4[C@@H](C2)N(C)CC[C@@]341 | inactive
CC(C)(C1CCC(O)CC1)C1CCC(O)CC1 (stereo not given) | inactive
Nc1ccc(N=Nc2ccc(-c3ccc(N=Nc4c(S(=O)(=O)O)cc5cc(S(=O)(=O)O)c(N=Nc6ccccc6)c(O)c5c4N)cc3)cc2)c(N)c1 | inactive
C=C(C)C(=O)OCC1CO1 (stereo not given) | inactive
COC(C)(C)CCCC(C)C/C=C/C(C)=C/C(=O)OC(C)C (stereo not given) | inactive
Nc1ccc2ccccc2c1 | inactive
Cc1cccc(N)c1N | inactive
CC(C)(O)C(=O)Nc1ccc([N+](=O)[O-])c(C(F)(F)F)c1 | inactive
CC(C)(C)OOC(C)(C)C | inactive
COP(=O)(CCC(=O)NCO)OC | inactive
NCCOS(=O)(=O)O | inactive
